Rows were chosen to be rich in hits. Some 28% of all compounds tested hit in one or more screens of this group.
CYP2C9 inh: blockers of cytochrome P450 2C9 activity – biochemical, luminescence, ADME assay, primary screen. inhibition, % at 5 µM. P11712. AID 777, 2007. CYP2C9 Supersomes, luciferin-H conversion. actives 20% (n = 96,000);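 active = blocking of liver enzyme CYP2C9 beyond about 50% at 5 µM, limit read from the data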
CYP2C19 inhib: blockers of cytochrome P450 2C19 activity – biochemical, luminescence, ADME assay, primary screen. CYP2C19 Supersomes, luciferin-H EGE luminescence, 30 min. inhibition, % at 5 µM. actives 21% (n = 96,000). AID 778, 2007;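 active = CYP2C19 inhibition above a set limit at 5 µM in the primary screen, cut at about 50% in these data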;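 also: plate controls were negative control wells for no effect and 2.5 mM tranylcypromine positive control for full effect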
Target sequence (P33261 whole entry, looked up): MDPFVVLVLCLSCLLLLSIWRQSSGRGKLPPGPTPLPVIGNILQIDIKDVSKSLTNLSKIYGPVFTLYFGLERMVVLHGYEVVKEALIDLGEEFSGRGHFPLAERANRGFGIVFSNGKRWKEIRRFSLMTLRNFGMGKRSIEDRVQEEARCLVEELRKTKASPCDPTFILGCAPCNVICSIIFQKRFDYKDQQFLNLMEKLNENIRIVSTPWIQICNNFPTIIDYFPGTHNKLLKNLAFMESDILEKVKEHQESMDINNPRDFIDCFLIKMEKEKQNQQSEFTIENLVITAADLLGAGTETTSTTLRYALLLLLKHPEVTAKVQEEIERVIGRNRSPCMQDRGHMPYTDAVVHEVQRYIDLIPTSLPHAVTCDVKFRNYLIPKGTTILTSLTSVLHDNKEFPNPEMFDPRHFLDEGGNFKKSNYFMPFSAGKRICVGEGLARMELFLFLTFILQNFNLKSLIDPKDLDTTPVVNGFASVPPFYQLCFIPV
CYP2C19 act: human CYP2C19 activators, primary screen, biochemical, luminescence. AID 1025, 2008. recombinant CYP2C19, luciferin-H EGE luminescence; active compounds read high; 0 = fully inhibited enzyme, 1 = untreated enzyme. 96,000 tested, under 10 active. Cytochrome P450 2C19 (Homo sapiens), P33261. activation factor at 5 µM;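 active = activation factor of at least 2 at 5 µM in the primary screen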;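 also: 0 = wells with 2.5 mM tranylcypromine and 1 = vehicle-only wells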
PTK2B oligo ant: antagonists of Pyk2 self-association, primary screen, Q293 cells, FERM NanoBiT luminescence, HTS; Protein-tyrosine kinase 2-beta (Homo sapiens), Q14289; active compounds read low; actives 0.83% (n = 99,000); z-score (the deposit names both 25 µM and 10 µM);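 active = Z-score of -3 or lower, scaled per plate to the spread of control and sample wells; inactive = z-score above -3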;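 also: negative z-score means lost luminescence so less FERM oligomerization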
CYP2C9 activ: human CYP2C9 activators, primary screen, biochemical, luminescence; Cytochrome P450 2C9 (Homo sapiens), P11712; recombinant CYP2C9, luciferin-H conversion; active compounds read high; factor 1 = untreated enzyme, 0 = blocked; activation factor at 5 µM; actives 1.4% (n = 96,000);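 active = activation factor of 2 or more for CYP2C9 at a 5 µM dose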;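 also: 0 = sulfaphenazole-blocked wells and 1 = vehicle-only wells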
* hit, by the source's call; nt = no result given.

SMILES	CYP2C9 inh	CYP2C19 inhib	CYP2C19 act	PTK2B oligo ant	CYP2C9 activ
CCOC(=O)c1c(C)c(C(=O)NC2CCCCCC2)c(C)n1C	-60	-4	1	0.59	1.6
CCOC(=O)N1CCN(C(=O)c2ccc(CS(=O)(=O)c3ccccc3OC)o2)CC1	22	-3	1	0.25	0.8
COc1ccc(-n2nnnc2SCc2nc3ccccc3s2)cc1	79*	95*	0	0.14	0.2
O=C(c1cccs1)N(CCO)Cc1cc2cc3c(cc2[nH]c1=O)OCCO3	11	-2	1	nt	0.9
COC(=O)c1c(NS(=O)(=O)Cc2ccccc2)sc2c1CCCC2	96*	93*	0.1	-0.59	0
Cc1ccc(Cn2nnc3c(=O)n(CC(=O)c4ccccc4)cnc32)cc1	60*	1	1	nt	0.4
CCOC(=O)c1ccc(S(=O)(=O)Nc2ccc3cn[nH]c3c2)cc1	94*	16	0.8	-3*	0.1
Cc1c(Cl)cccc1-n1c(SCC(=O)N(C)Cc2ccccc2)nnc1-c1ccncc1	83*	90*	0.1	-1.5	0.2
NC(=O)CN(c1ccccc1)C1SC(=O)N(Cc2ccccc2)C1=O (stereo not drawn)	14	52*	0.5	1.1	0.9
CCOc1ccc(C(=O)c2cc([N+](=O)[O-])ccc2Cl)cc1	76*	34	0.7	-0.13	0.2
O=C(CC1Sc2ncnn2C1=O)Nc1ccccc1 (stereo not drawn)	-12	-7	1.1	-1.4	1.1
O=[N+]([O-])c1cccc(C2Nc3cccc4cccc(c34)N2)c1	nt	nt	nt	1.6	nt
O=C(c1cc(-c2ccncc2)nc2ccc(Cl)cc12)N1CCN(C(=O)C2CCCO2)CC1 (stereo not drawn)	74*	47	0.5	0.52	0.3
Cc1cc(NC(=O)C2CCN(S(=O)(=O)c3cnc[nH]3)CC2)ccc1Br	79*	45	0.5	0.74	0.2
CCc1cc(C(=O)COc2ccccc2F)c(O)cc1O	60*	96*	0	-1.6	0.4
Cn1ccnc1SCC(=O)Nc1cccc(C(F)(F)F)c1	-52	87*	0.1	0.66	1.5
COC(=O)c1ccc(/C=C/C(=O)c2ccc(OC)c(OC)c2)cc1	23	39	0.6	0.23	0.8
O=C(C(c1ccccc1)c1ccccc1)N1CCC(c2nc(-c3ccccc3Cl)no2)CC1	nt	nt	nt	0.28	nt
COc1ccc(CC(=O)NC2=NCCS2)cc1	0	76*	0.2	0.4	1
O=C1Nc2ccccc2C12Nc1ccccc1-c1nc3ccccc3n12 (stereo not drawn)	nt	nt	nt	-2.7	nt
Cc1cc(C)cc(NC(=O)CCC(=O)Nc2cc(C)on2)c1	nt	nt	nt	0.92	nt
COC(=O)C1=C(C(=O)OC)SC2(S1)C(C(=O)OC)=C(C(=O)OC)SC1=C2c2cccc(C)c2NC1(C)C	88*	85*	0.1	-0.56	0.1
CCN(CC)S(=O)(=O)c1ccc(-c2nnc(SCC(=O)N3CCc4ccccc43)o2)cc1	66*	17	0.8	0.7	0.3
Cc1ccc(NC(=O)c2ccc(NS(=O)(=O)c3c(C)noc3C)cc2)cc1C	79*	8	0.9	-0.01	0.2
Cc1ccc(S(=O)(=O)N2CCCCC2C(=O)NCc2ccco2)cc1 (stereo not drawn)	33	94*	0.1	0.15	0.7
SMILES	CYP2C9 inh	CYP2C19 inhib	CYP2C19 act	PTK2B oligo ant	CYP2C9 activ
COc1cc(S(=O)(=O)N2CCN(C)CC2)c(OC)cc1Br	-36	8	0.9	-0.45	1.4
CC(=O)Nc1cccc(NC(=O)c2ccco2)c1	-12	-8	1.1	0.1	1.1
CC(=O)C1=C(C)NC(=O)NC1c1ccc(OC2CCCC2)cc1 (stereo not drawn)	-8	32	0.7	1.7	1.1
COc1ccc(S(=O)(=O)NCCCCCC(=O)NCCCN2CCOCC2)cc1	11	2	1	-0.34	0.9
Cc1cc(C)n(-c2nc3ccccc3nc2N2CCCCCC2)n1	16	75*	0.2	-1.2	0.8
Cc1nc2ccc(NC(=O)Cc3cccs3)cc2s1	65*	59*	0.4	-0.24	0.3
CNc1nc(C)c(C#N)c(-c2ccccc2)c1C(C)=O	33	55*	0.5	-0.17	0.7
O=C(NCCO)c1ccc2nc(-c3ccco3)c(-c3ccco3)nc2c1	3	10	0.9	-1.2	1
CCNc1nnc(-c2ccc(C)cc2)o1	19	61*	0.4	0.94	0.8
COc1ccc(NS(=O)(=O)c2cc(C)ccc2NC(=O)c2cc(C)oc2C)cc1	24	71*	0.3	0.17	0.8
COCCn1c(CN(C)Cc2ccccc2)nc2c1c(=O)n(C)c(=O)n2C	47	11	0.9	nt	0.5
O=C(CN1C(=O)c2ccccc2C1=O)Nc1cccc2cccnc12	-3	-13	1.1	nt	1
CCOC(=O)CSC1=C(C#N)C(c2ccccc2OCC)C(C#N)C(=O)N1 (stereo not drawn)	78*	83*	0.2	1.3	0.2
c1ccc(CN(Cc2ccco2)C(c2ccncc2)c2nnnn2C2CCCC2)cc1 (stereo not drawn)	98*	98*	0	-0.22	0
Cc1cccc(C)c1Oc1nc(-c2ccccc2)ncc1S(=O)(=O)c1ccccc1	85*	32	0.7	-1.9	0.2
O=S(=O)(NCCN1CCCC1)c1cccc2cccnc12	-37	-2	1	nt	1.4
O=C(Nc1ccccc1)C1Cc2ccccc2CN1C(=O)c1ccco1 (stereo not drawn)	9	29	0.7	1.2	0.9
Cc1cc(C(F)F)n2ncc(C(=O)NCc3ccccc3)c2n1	-10	60*	0.4	-0.08	1.1
CCCCn1c(SCC(=O)NC(=O)NCc2ccco2)nc2cc(S(N)(=O)=O)ccc21	17	8	0.9	0.74	0.8
O=C(CNC(=O)c1cccs1)NC1=NCCS1	-3	11	0.9	-1.1	1
O=C(NC1CCCCCCC1)c1ccc2c(c1)N(Cc1ccc(F)cc1)C(=O)CS2=O (stereo not drawn)	5	-12	1.1	-0.15	0.9
O=C(CS(=O)c1cccc(C(F)(F)F)c1)Nc1ccccc1Cl (stereo not drawn)	-231	55*	0.5	0.19	3.3*
CCOC(=O)C1=C(C)N(C)C(C)=C(C(=O)OCC)C1c1ccncc1	100*	97*	0	-1.9	0
CCCc1nc(SCC(=O)N2c3ccccc3CC2C)c2c(C)c(C)sc2n1 (stereo not drawn)	94*	64*	0.4	-0.16	0.1
O=C(Nc1ccccc1)N(CCN1CCOCC1)Cc1ccccc1F	89*	56*	0.4	0.24	0.1
COc1ccc(Nc2ncnc3c2cnn3Cc2ccccc2)cc1	44	55*	0.4	-2.8	0.6
C=C(C)Cn1c(CCCNC(=O)CCC)nc2ccccc21	-77	8	0.9	0.34	1.8

Screens from PubChem BioAssay.
